# Reference: the supplement of paper PMC11417369
# ± gives the standard deviation of the averaged measurements. The full ranking holds about 25,000 sequences; the median of “ln(normalized median fluorescence intensity)” is about 8.9, and the highest 2% start at about 10. Only a selection was taken, and the highest values are over-represented in it overall.
# Test system: PfAP2-LT AP2 domain (GST-tagged)
# Experiment: gcPBM binding intensity (ln(normalized median fluorescence intensity)); higher = stronger DNA binding
# Method in brief: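 An Agilent 4 × 180k array of primer-extended double-stranded 36-bp intergenic genomic probes, with negative controls, was incubated for 1 h with GST-tagged P. falciparum DNA-binding domains expressed in E. coli. Alexa488 anti-GST antibody detected bound protein, scanned at 488 nm. Binding intensity is the highest Masliner-normalised natural-log median intensity across replicate spots of either probe orientation.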
row,Sequence,gcPBM binding intensity (ln)
1,CATATACATACACATACACACATACAGACATACACA [CACACA_site6919],9.63 ± 0.2
2,TATATATATTTATGTTGTACAAAATATTATTACGTA [XGTACX_site5384],8.57 ± 0.36
3,AACATACACATATACACACACACATATATACCTATA [CACACA_site6643],10 ± 0.31
4,TATAAAAAATAAAATACACACACATATATATATATA [CACACA_site8365],9.74 ± 0.28
5,CATACATACAAACACACACACATATATATATATATA [CACACA_site43],10.16 ± 0.042
6,TTTATTTTATCATTTGCACACGCACCCAGACATAAA [CACACA_site4347],9.19 ± 0.35
7,AAGTAATACAACACGCACATATATATATATATATAT [GTGCAC_negctrl_site89],10.3 ± 0.25
8,TATATATATGGACACACACACATATAAATAAATAAA [CACACA_site4406],9.71 ± 0.49
9,AGGAGGAACAAACAAAACAATAAAAATTATAATAAA [GTGCAC_negctrl_site206],8.78 ± 0.64
10,TGAACACCCACAAATACACACAAAAAAAATAAATAA [CACACA_site248],9.28 ± 0.51
11,TGGTATATATTTCCTTGTACATATAATATATATTGT [XGTACX_site3961],8.94 ± 0.51
12,AAAAAAAAAAAAAAAACACACATATATATATAATAT [CACACA_site1159],8.96 ± 0.42
13,AAAAATATGCTTCCATGTACTTAAAAAAAAAATTTA [XGTACX_site3617],8.34 ± 0.47
14,TAACCATACATACATACACACACACCCACATATATA [CACACA_site8951],9.95 ± 0.13
15,TATATTATTTATATTTGTACACAGCGATATGAAATA [XGTACX_site987],8.56 ± 0.46
16,ACCATATAAATAAACACACACACACCCATATATATA [CACACA_site2321],10 ± 0.36
17,AACCATTGGGAAAGGGTGCACATATATATATATATA,10.09 ± 0.099
18,CAAAAAAACAAACACACACACACACCGATATATATA [CACACA_site9218],10.1 ± 0.23
19,TTTTTGTAATATTATGATGTCATATATATATATATA [XGTACX_negctrl_site618],9.035 ± 0.078
20,TTTAGAGAAGTCAAGTGTACATATAAAATAATTCAC [XGTACX_site4997],8.65 ± 0.35
21,AATAAAAAGGAACACACACACACACGGATATAAATA [CACACA_site7658],10.3 ± 0.37
22,AAATATATATATATATATATATATGTGTGTGTATAT [GTGCAC_negctrl_site1],9.79 ± 0.45

row,Sequence,gcPBM binding intensity (ln)
1,GACACCCATAAATATACACACGCACAACACAAAATA [CACACA_site8944],9.46 ± 0.38
2,CATACATACATACATACACACATACAGATATATATA [CACACA_site4890],9.4 ± 0.38
3,AAAATTGGTGAAAATGAAAATATGATTATATGTATA [XGTACX_negctrl_site505],8.56 ± 0.53
4,ATAAAATACAGATAAACACACATATAAACACCCATA [CACACA_site5381],9.56 ± 0.32
5,TAAAAAAAAACATGATGTACATAAAATTTTTTACTT [XGTACX_site7056],8.59 ± 0.47
6,AACAGACATAGAAACACACATACATACATACATACA [CACACA_site2479],9.53 ± 0.65
7,TAAATACTAATATGTACACACATATAGATATAGATT [CACACA_site7247],8.96 ± 0.38
8,TTTATTAATAATTATACACACATATAAAATGAATAA [CACACA_site1359],8.58 ± 0.51
9,TATACAGACAGACACACACACATATATATATATATA [CACACA_site1734],10.3 ± 0.13
10,ACATGTAATATAATGTGTACATATACAAAGGTATAT [XGTACX_site4145],9.34 ± 0.59
11,AGATAAAAAAAGTACACACACACATATATATATATA [CACACA_site3072],10.02 ± 0.014
12,ATATGGAATAATACGCGTACACACATATATATATTA [XGTACX_site307],9.34 ± 0.3
13,ATTTCTCTATCGTAATGTACATAAAAAATGAAAAAA [XGTACX_site1201],8.51 ± 0.51
14,AATGTACCCACACCCACACACAAACAAATATATATA [CACACA_site2751],9.74 ± 0.29
15,CAAACATATTAATGTACACACACCCACCCACAAACA [CACACA_site2752],10.2 ± 0.29
16,TGCAACAAAATAAACACACACACACCCCCACAAAAA [CACACA_site3388],10.36 ± 0.057
17,ACCATTTGTAGGTAAACACACATTATTATTAATATC [CACACA_site2635],8.93 ± 0.4
18,AAAATCACAAAACACACACACACAAAAAAAAAAAAA [CACACA_site1443],9.49 ± 0.53
19,AAAAAAATATATAAATGTACATATTGTTTAATTAAT [XGTACX_site3794],8.7 ± 0.45
20,CTTACATATTACATATGTACATATACACCTTATGTC [XGTACX_site4679],9.19 ± 0.41
21,CGAGCAAGACGGGGTGCACACAAACTAATATGCCGA [CACACA_site7936],9.55 ± 0.5
22,AGCACCCACCAACACACACACACACCCACCCACCCA [CACACA_site8011],10.3 ± 0.11
